About 14,000 (4.5%) of roughly 310,000 compounds showed an effect of 50% or more. The effect is printed as a negative number. The list comes from a sample in which strong results are over-represented; it also holds similar structures and randomly drawn compounds.
Each molecule was assayed against human ether-à-go-go-related gene (hERG) potassium channel (human, UniProt Q12809) (assay: primary screen, population patch clamp on CHO cells stably expressing hERG; higher = less effect of the substance).
Chain of human ether-à-go-go-related gene (hERG) potassium channel (Q12809 whole entry, looked up): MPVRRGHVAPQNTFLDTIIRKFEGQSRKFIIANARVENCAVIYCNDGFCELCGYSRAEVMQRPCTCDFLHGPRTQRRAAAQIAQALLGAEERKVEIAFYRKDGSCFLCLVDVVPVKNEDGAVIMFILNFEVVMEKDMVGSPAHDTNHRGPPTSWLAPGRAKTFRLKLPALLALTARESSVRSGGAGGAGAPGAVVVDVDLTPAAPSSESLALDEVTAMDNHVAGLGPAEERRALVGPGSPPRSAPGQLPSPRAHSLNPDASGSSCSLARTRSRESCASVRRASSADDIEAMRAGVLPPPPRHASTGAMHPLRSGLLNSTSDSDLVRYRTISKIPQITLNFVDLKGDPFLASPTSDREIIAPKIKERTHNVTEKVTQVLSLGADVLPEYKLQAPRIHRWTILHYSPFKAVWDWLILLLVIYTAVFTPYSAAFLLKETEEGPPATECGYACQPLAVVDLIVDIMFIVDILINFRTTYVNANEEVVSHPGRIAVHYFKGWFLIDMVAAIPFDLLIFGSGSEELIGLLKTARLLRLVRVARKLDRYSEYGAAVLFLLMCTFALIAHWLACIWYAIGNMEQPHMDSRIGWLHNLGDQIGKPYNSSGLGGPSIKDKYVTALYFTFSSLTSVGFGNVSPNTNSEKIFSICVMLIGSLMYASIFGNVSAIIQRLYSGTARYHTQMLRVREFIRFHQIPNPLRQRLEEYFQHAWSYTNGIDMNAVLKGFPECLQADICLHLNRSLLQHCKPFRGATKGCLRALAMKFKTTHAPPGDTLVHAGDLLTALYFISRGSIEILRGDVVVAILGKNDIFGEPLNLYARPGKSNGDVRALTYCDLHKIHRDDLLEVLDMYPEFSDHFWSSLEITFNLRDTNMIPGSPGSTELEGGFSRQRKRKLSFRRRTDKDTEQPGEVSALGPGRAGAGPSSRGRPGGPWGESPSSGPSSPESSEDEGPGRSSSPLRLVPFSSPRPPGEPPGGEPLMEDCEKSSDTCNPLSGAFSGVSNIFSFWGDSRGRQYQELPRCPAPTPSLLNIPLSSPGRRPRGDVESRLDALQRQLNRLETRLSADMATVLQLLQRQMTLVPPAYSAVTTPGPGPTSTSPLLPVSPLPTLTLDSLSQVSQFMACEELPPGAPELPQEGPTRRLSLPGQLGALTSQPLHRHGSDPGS
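Further: peak tail current of the secondary pulse compared with the same well before compound.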

Compound	hERG current change (%, negative = inhibition) at 10uM [%]
Cc1ccc(NC(=O)CN2CCCCC2)c2c1CC(C)(C)O2	1.17
O=C(O)c1cc(-c2ccc(Cl)cc2)n(-c2ccccc2)n1	30.3
CCCN(CC(=O)Nc1c(C)cccc1CC)C(=O)SCC	10
COc1ccc(C(=O)N2CCN(Cc3ccccc3C(F)(F)F)CC2)cc1.O=C(O)C(=O)O	-1.25
Cc1ccc(N(Cc2ccccc2)C(=O)c2ccc(F)c(S(=O)(=O)N3CCOCC3)c2)cc1	-82.7
Cc1cc(Nc2n[nH]c(N)c2C#N)ccc1F	-70.2
N=c1c(C(=O)NCCc2ccccc2)cc2c(=O)n3ccccc3nc2n1CC1CCCO1 (centres unmarked)	-90.7
CC(C)(C)c1ccc(OCC(=O)N2CCN(c3ccccn3)CC2)cc1	-51.7
Cc1ccc(C(CNC(=O)Nc2ccc(Cl)cc2)N2CCN(C)CC2)cc1 (centres unmarked)	-76.8
CC(=O)c1cc(CN2CCN(C3CCN(C(C)C)CC3)C(CCO)C2)cs1 (centres unmarked)	-3.56
COc1cccc(OC)c1C(=O)Nc1c(C(=O)N2CCN(c3ccccn3)CC2)oc2ccccc12	-61.6
Cc1ccc2cc(S(=O)(=O)NCCC(=O)O)ccc2c1	-2.04
CCOC(=O)C1CCN(Cc2cccc(OCc3ccccc3)c2)CC1.O=C(O)C(=O)O	-43.2
COc1ccc(CC(=O)Nc2cc(Cl)ccc2N2CCCC2)cc1	15.7
O=C(CN1C(=O)c2cccc3cccc1c23)NCc1ccc2c(c1)OCO2	-13.2
Cc1cccc(C(=O)N[C@H](C(=O)Nc2nc3ccccc3[nH]2)C(C)C)c1	3.32
Cc1ccc(NC(=O)CCS(=O)(=O)c2cccc3nonc23)c(Br)c1	6.97
COc1ccc(/C=C/C(=O)NCC(=O)N/N=C/c2cccnc2)cc1	-14.9
CN1CCN(CCc2nc3cc(NC(=O)c4ccco4)ccc3n2C)CC1	4.18
Cc1[nH]n(-c2ccccc2)c(=O)c1C=NCc1ccco1	-10.7
CCOc1ccc2[nH]c(=O)c(CN(CCCN3CCOCC3)Cc3nnnn3Cc3ccc(OC)cc3)cc2c1	-60.9
COc1ccc(O)c(C(=O)c2cnc3c(c2)c(-c2ccc(F)cc2)c(C#N)c(=O)n3C)c1	12.6
COc1ccc(-c2cc(=O)oc3cc(OCC(=O)NCc4ccccn4)ccc23)cc1	-6.52
CNC(=S)N1CCn2cccc2C1c1cccnc1 (centres unmarked)	6.45
Cc1ccccc1N1CCN(C2CCCN(C(=O)CCC(=O)N(C)C)C2)CC1 (centres unmarked)	9.34
CCN(CC)/C(N)=N/c1nc(C)cc(C)n1	7.16
NS(=O)(=O)c1ccc(CCNC(=O)c2ccc(Cl)cc2[N+](=O)[O-])cc1	16.7

Compound	hERG current change (%, negative = inhibition) at 10uM [%]
Cc1cccc(C2C3=C(CCCC3=O)N=C3c4ccccc4C(=O)C32)c1 (centres unmarked)	-0.327
COc1ccc(CCNS(=O)(=O)c2cccc(F)c2)cc1OC	-1.75
CSc1nnc([C@@H](NC(=O)OC(C)(C)C)C(C)C)o1	-13.6
CCOC(=O)N1CCN(C(=O)c2ccc3c(c2)NC(=O)/C(=C/c2ccccc2)S3)CC1	-17.8
COc1cccc(CNC(=O)CC2C(=O)NCCN2CCCc2ccccc2)c1 (centres unmarked)	-6.17
Cc1nn(C)c(C)c1S(=O)(=O)N(CC(=O)NCCN1CCOCC1)c1ccc(C(C)C)cc1	-2.41
CCN1CCN(C(=O)CCN2C(=O)c3ccccc3C2=O)CC1	-1.77
CSc1ccc(C2NC(=O)c3ccccc3N2)cc1 (centres unmarked)	5.54
CCOc1ncccc1C(=O)NCCc1ccc(Cl)cc1	-5.75
Cc1ccc2[nH]c3c(=O)n(CCCN4CCOCC4)cnc3c2c1	-17.8
O=C(C1=C[C@@H](C2CCCCC2)C[C@@H](OCc2ccc(CO)cc2)O1)N1CCN(Cc2ccc3c(c2)OCO3)CC1	4.46
CCN1CCCC1CNC(=O)c1cc2c(C)nc3ccccc3c2o1 (centres unmarked)	-12
CC(C)N1CCN(Cc2ccc(Oc3ncccn3)cc2)CC1CCO (centres unmarked)	10.9
CCc1cc(Cn2nc(-c3ccccc3)cc2C(=O)NCCOC)on1	-9.96
CN1CCC(=O)N([C@H](CSc2ccccc2)Cc2ccccc2)CC1	-45.8
CN1CC(C(=O)c2cccs2)C(c2ccc(Cl)cc2)C1 (centres unmarked)	-49.2
COc1ccc2c(c1)[nH]c1c(=O)n(CCN3CCCC3)cnc12	-46.3
COc1ccccc1Oc1ccc2c(c1)C(=O)N(c1ccccc1)C2=O	-3.59
CC1CN(CCc2ccccc2)c2nc3c(c(=O)[nH]c(=O)n3C)n2C1 (centres unmarked)	-35.9
COc1ccc(C2/C(=C(/O)c3ccc(Br)cc3)C(=O)C(=O)N2C)cc1 (centres unmarked)	-12.7
CN1CCN(c2ccc(NC(=O)c3cc([N+](=O)[O-])ccc3N3CCOCC3)cc2)CC1	-2.4
CC(=NCCCn1ccnc1)c1c(C)[nH]n(-c2ccc([N+](=O)[O-])cc2)c1=O	-69.3
O=[N+]([O-])c1cc(C(F)(F)F)ccc1NC1CCN(Cc2ccccc2)C1 (centres unmarked)	-66.6
O=C(CSc1nnc(Nc2ccccc2)s1)NCC1CCCO1 (centres unmarked)	-1.51
CCOC(=O)C1CCCN(CC(O)COC(c2ccccc2)c2ccccc2)C1 (centres unmarked)	-79.7
c1cncc(-c2nc(NCCCn3ccnc3)c3ccccc3n2)c1	-53.5
CCNCCC(=O)N1c2ccccc2Sc2ccc(NC(=O)OCC)cc21.Cl	-29.6

Compound	hERG current change (%, negative = inhibition) at 10uM [%]
CCCCCCCCNC(=O)c1cnccn1	-7.1
O=C(O)c1ccc(NS(=O)(=O)c2cc(C(=O)O)ccc2Br)cc1	17
Cc1ccc(Oc2cc(NN3CCCCC3)c([N+](=O)[O-])cc2[N+](=O)[O-])c([N+](=O)[O-])c1	-10.3
Cc1cccc(CSCCNC(=O)c2ccc(CN3CCOCC3)cc2)c1	-28.3
COc1cc2c(cc1OC)C(COc1ccc(F)cc1)NCC2 (centres unmarked)	-26.8
COc1ccc2cc3cc(C(=O)NCCN4CCc5ccccc5C4)oc3nc2c1	-63.3
CC(C)C(=O)Nc1nnc(SCC(=O)NC2CC2)s1	12.8
C=CCn1c(SCC(=O)N2CCN(c3ccc(F)cc3)CC2)nnc1-c1ccco1	-70.2
COc1ccc(NC(=S)N(Cc2ccc(Cl)cc2)Cc2ccc(C(=O)O)cc2)cc1Cl	-3.51
CN(CC(=O)N1CCN(c2cccc(Cl)c2)CC1)S(=O)(=O)c1cccs1	-32.9
COc1ccc(Br)c(C(=O)NNC(=O)c2ccc(NS(=O)(=O)c3cccs3)cc2)c1	12.6
COc1ccc2c(=O)c3c(=O)n(Cc4ccco4)c(-c4cc(OC)c(OC)c(OC)c4)nc3oc2c1	-16
Cc1ccc2c(c1)C1CN(C)CCC1N2C(=S)Nc1ccc(OC(F)F)cc1 (centres unmarked)	-55.1
O=C1NC2NC(=O)N([N+](=O)[O-])C2N1 (centres unmarked)	14.6
O=C(Cc1c(F)cccc1Cl)Nc1cc(S(=O)(=O)N2CCCCC2)ccc1N1CCOCC1	-52.2
CCN(CC(=O)NCc1ccncc1)S(=O)(=O)c1ccccc1	5.51
CCOc1ccc(S(=O)(=O)N(CC(=O)NCc2ccncc2)c2ccc(C)cc2)cc1	-56.5
Cc1ccc(CSCC(=O)NCCCN2CCOCC2)cc1	11.4
Cn1nnc2cc(C(=O)N3CCN(c4ccccc4)CC3)ccc21	-3.95
CNC(=O)C1CCN(S(=O)(=O)c2c(C)noc2/C=C/c2ccccc2F)CC1	11.4
COc1cc(C(=O)O/N=C(\N)Cc2ccc([N+](=O)[O-])cc2)cc(OC)c1OC	-68.9
C=CCC(O)(CCN1CCCCC1)c1ccccc1.Cl (centres unmarked)	-10.8
COc1ccc([C@H]2CC(=O)C=C(c3ccc(OC)nc3)C2)cc1	14.2
COc1ccc2c(c1)C(C)CC(C)(C)N2C(=O)CSc1ncn[nH]1 (centres unmarked)	-10.9
CN(C)c1ccc(/C=C2\CC3C4CC=C5CC(O)CCC5(C)C4CCC3(C)C2=O)cc1 (centres unmarked)	3.55
COc1ccc(C(=O)C2CCCN(C/C=C/c3ccccc3OC)C2)c(OC)c1 (centres unmarked)	-77.5
